Screen size: about 96,000 compounds; about 20,000 (21%) were called active.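 How the source made its calls: active means CYP2C19 inhibition above a set limit at 5 µM in the primary screen (cut at about 50% in these data); inactive means the rest.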 The list is a sample of the results.

The experiment deals with Cytochrome P450 2C19 (Homo sapiens) (UniProt P33261). The experiment in a line: blockers of cytochrome P450 2C19 activity – biochemical, luminescence, ADME assay, primary screen (AID 778).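 Further: plate controls were negative control wells for no effect and 2.5 mM tranylcypromine positive control for full effect.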 The settings on record: CYP2C19 Supersomes, luciferin-H EGE luminescence, 30 min; at 5 µM; stronger effect = higher value.
Chain of Cytochrome P450 2C19 (Homo sapiens) (P33261 whole entry, looked up): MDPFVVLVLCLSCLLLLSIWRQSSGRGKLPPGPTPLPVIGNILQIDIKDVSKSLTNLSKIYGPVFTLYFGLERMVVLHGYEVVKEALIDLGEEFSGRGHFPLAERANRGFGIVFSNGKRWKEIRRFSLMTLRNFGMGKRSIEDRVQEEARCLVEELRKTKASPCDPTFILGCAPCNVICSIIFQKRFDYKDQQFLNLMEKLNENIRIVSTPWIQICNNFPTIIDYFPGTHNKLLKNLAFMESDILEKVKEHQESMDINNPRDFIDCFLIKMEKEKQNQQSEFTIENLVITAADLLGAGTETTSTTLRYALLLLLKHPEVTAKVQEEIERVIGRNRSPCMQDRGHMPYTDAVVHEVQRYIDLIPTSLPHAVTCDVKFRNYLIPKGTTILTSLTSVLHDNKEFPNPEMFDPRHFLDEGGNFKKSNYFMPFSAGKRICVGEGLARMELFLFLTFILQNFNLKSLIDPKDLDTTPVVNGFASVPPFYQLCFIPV
Usually inhibition stands for the change of the read-out against control, counted positive when it falls. `COC(=O)c1c(-c2cccs2)csc1NC(=O)CSc1ncnc2sc(C)c(C)c12`: the inhibition was 16.1% (inactive).

Regarding `O=C(CN1CCN(c2nc(-c3ccccc3)cs2)CC1)NCc1ccc2c(c1)OCO2`, the inhibition was 91.6% (active).

Consider `CCOC(=O)C(=CNc1cccc(C)n1)C(=O)OCC`, for which the inhibition was 8.8% (inactive).

Take `COc1ccc(-c2c3c(=O)n(C)c(=O)n(C)c3cn2-c2cccc(OC)c2)cc1`: the inhibition was -4% (inactive).

As for `COC(=O)c1ccccc1NC(=O)CN(Cc1ccc(Cl)cc1)S(C)(=O)=O`, the inhibition was 96.6% (active).

On to `O=C(NCCc1ccco1)c1nn(Cc2ccccc2)c(=O)c2ccccc12`, for which the inhibition was -8.3% (inactive).

On to `CCOC(=O)C1=C(c2ccccc2)O/C(=C(/C(=O)OC)C(F)(F)F)S1`, for which the inhibition was 11.1% (inactive).

Take `CS(=O)(=O)NCc1ccc(C(=O)NCc2ccccc2)cc1`: the inhibition was -8.4% (inactive).

As for `COc1ccc(-c2cn3ccsc3n2)cc1`, the inhibition was 14.3% (inactive).

Consider `CC1CCCC(C)N1C(=O)CN1CCN(c2nc(-c3ccc(F)cc3)cs2)CC1` (stereo not given), for which the inhibition is 7.4% (inactive).

For `Cc1nc2cc(-c3ccc(F)cc3)nn2c(N2CCOCC2)c1C`, the inhibition is 5.1% (inactive).

For the compound `Cc1ccc2c(NC(=O)C3CC3)cccc2n1`, the inhibition is 3.3% (inactive).

For the compound `CCCOP(=O)(c1ccc(N(C)C)cc1)C(O)c1cc(OC)c(OC)c(OC)c1` (stereo not given), the inhibition was 16.9% (inactive).

For `CCCOc1ccc(C2c3c(oc4cc(C)c(C)cc4c3=O)C(=O)N2CCCN2CCOCC2)cc1` (stereo not given), the inhibition is 69.9% (active).

For `COc1ccc(C(=O)Nc2cc(C)ccc2NC(=O)COc2ccccc2)cc1`, the inhibition is 17% (inactive).

With `COC(=O)c1cc(S(=O)(=O)NC2CCN(Cc3ccccc3)CC2)cn1C`, the inhibition is 0.8% (inactive).

Regarding `CCCCCn1c(SCCC(C)C)nc2c1c(=O)[nH]c(=O)n2C`, the inhibition was 8.6% (inactive).

Regarding `CC(C)(C)c1ccc(OC2=CS(=O)(=O)c3ccccc32)cc1`, the inhibition is 65.2% (active).

As for `CC(=O)Oc1ccc(C(C)=O)c2c1OCCO2`, the inhibition is 12.1% (inactive).

As to `CCN(CC)CCCNC(=O)c1cc(-c2cccc(Cl)c2)on1`, the inhibition was -2.7% (inactive).

As to `COc1cc(C(O)c2nc3ccccc3n2C)cc(OC)c1OC` (stereo not given), the inhibition was 46.5% (inactive).

In the case of `Cc1ccc(S(=O)(=O)c2c(N)n(C)c3nc4ccccc4nc23)cc1`, the inhibition was 47.7% (inactive).

Consider `Cc1cc(N2CCN(Cc3ccc4c(c3)OCO4)CC2)n2ncnc2n1`, for which the inhibition is 8.7% (inactive).

In the case of `CCCCCCNCCn1cnc2c(N)ncnc21`, the inhibition was -9.3% (inactive).

Take `COc1ccc2c(c1)cc1n2CCN=C1NN`: the inhibition was 92.9% (active).

Regarding `COC(=O)/C=C/C(=O)NCc1ccco1`, the inhibition was -5.7% (inactive).

In the case of `CC1=NN(C(=O)c2ccccc2Br)C(O)(c2cccnc2)C1` (stereo not given), the inhibition was 16.7% (inactive).

For the compound `Cn1cccc1Cc1nnc(SCC(=O)NCCc2ccccc2)n1-c1ccc(F)cc1`, the inhibition is 59.6% (active).

In the case of `Cc1ccc(CNC(=O)CCCNC(=O)c2ccc(Cl)cc2)n1C`, the inhibition was 60.2% (active).

As for `Cc1ccc(-c2n[nH]c(=S)n2/N=C/c2cc3c(cc2[N+](=O)[O-])OCO3)cc1`, the inhibition is 0.8% (inactive).

In the case of `Cc1noc(/C=C/N(C)C)c1S(=O)(=O)N1CCCC(C(=O)NCc2ccco2)C1` (stereo not given), the inhibition was 39.6% (inactive).

Take `O=C(CSc1nnc(-c2cnccn2)n1Cc1ccco1)c1ccc(Cl)c(Cl)c1`: the inhibition is 5.6% (inactive).

On to `CCc1ccc(CNC(=O)C2CCCN(c3nc4ccccc4o3)C2)cc1` (stereo not given), for which the inhibition is 65.8% (active).

As to `COC(=O)[C@H](CCSC)NC(=O)Nc1ccc(OC)cc1`, the inhibition was 38% (inactive).

Turning to `COc1ccc(-c2nnc(SCC(=O)c3ccco3)n2-c2ccccc2)cc1`, the inhibition was -13.8% (inactive).

`O=C(Nc1cccc2c1CCCC2)C1CCN(C(=O)NC2CCCCC2)CC1`: the inhibition was 2.3% (inactive).

On to `COc1ccc(-n2nnnc2SCc2nc(N)nc(N3CCOCC3)n2)cc1`, for which the inhibition is 22.5% (inactive).

Turning to `CCOC1CCCCC1NS(=O)(=O)c1ccc(Cl)cc1` (stereo not given), the inhibition is 69.5% (active).

Consider `O=C1C(C=NCC2CCCO2)=C(O)c2ccccc21` (stereo not given), for which the inhibition is 8.1% (inactive).

`CCn1c(CNc2ccc(OC)cc2)nnc1SCC(=O)c1ccc(OC)cc1`: the inhibition is 33.9% (inactive).

In the case of `CCOC(=O)CN(Cc1ccc(OC)c(OC)c1)S(=O)(=O)c1ccc(OC)cc1`, the inhibition is 81.1% (active).

As to `O=P(c1ccc2c(c1)OCCO2)(N1CCOCC1)N1CCOCC1`, the inhibition is 21.2% (inactive).

For the compound `COc1cc(/C=N/Nc2nn3cnnc3c3ccccc23)cc(OC)c1OC`, the inhibition was 18.8% (inactive).

For the compound `Cc1ccc(S(=O)(=O)Nc2nc3ccccc3nc2N2CCc3ccccc3C2)cc1`, the inhibition is 40.6% (inactive).

For the compound `CC(C)C(NC(=O)OCc1ccccc1)C(=O)OCC(=O)N1C(C)CCCC1C` (stereo not given), the inhibition was 40.3% (inactive).

`Cc1cc(N2C(=O)C(=O)/C(=C(/O)c3ccc(Cl)cc3)C2c2cccc(Br)c2)no1` (stereo not given): the inhibition is -6.1% (inactive).

Turning to `CCOC(=O)C1=C(O)CSC1=Nc1cccc(Cl)c1`, the inhibition is 9.1% (inactive).

For the compound `CCOc1ccc(OCC)c(NC(=O)C2CCN(S(=O)(=O)c3c(C)noc3C)CC2)c1`, the inhibition was 54.5% (active).

With `CCCCOC(=O)CNc1nnc(SCC(=O)OCC)[nH]c1=O`, the inhibition is -15.4% (inactive).

As for `O=C(O)CCCCc1nc2ccccc2s1`, the inhibition is -6.9% (inactive).

In the case of `O=C(CN1C(=O)COc2ccccc21)NCCN1CCc2ccccc2C1`, the inhibition is 53.3% (active).

For `CCOc1c(N2CCCCC2)c(=O)c1=O`, the inhibition was -3.9% (inactive).

Regarding `O=C(O)CCC(=O)NCc1ccc2[nH]c3c(c2c1)CCCC3`, the inhibition was -16.4% (inactive).

Regarding `COC(=O)C1=C(C)Nc2ncnn2C1c1ccco1` (stereo not given), the inhibition is -5.4% (inactive).

Consider `Cc1cccc(-n2ncc3c(N4CCc5ccccc54)ncnc32)c1`, for which the inhibition was 6.2% (inactive).

Regarding `O=C(OCc1nnc(-c2ccccc2)o1)c1ccc2c(c1)C(=O)N(CCc1ccccc1)C2=O`, the inhibition is 0.5% (inactive).

On to `CSc1ccc(C#N)cc1NC(=O)c1ccc(Cl)cc1`, for which the inhibition is 3% (inactive).

As for `COc1ccc(-c2cc(C3CCN(c4ncccc4[N+](=O)[O-])CC3)[nH]n2)cc1`, the inhibition is 84.8% (active).

With `COc1ccc(-c2nnc(SC(=O)N3c4ccccc4Sc4ccccc43)o2)cc1`, the inhibition is 11.9% (inactive).

Turning to `COc1ccccc1NC(=O)COc1ccc(C(=O)OCC(=O)N(C(C)C)C(C)C)cc1OC`, the inhibition is 56.4% (active).

Regarding `Cc1cccc(C)c1NC(=O)N1CC=C(n2c(=O)[nH]c3ccccc32)CC1`, the inhibition is -0.4% (inactive).

Consider `Cc1ccc(-c2nc(COC(=O)c3c(C)noc3C)cs2)cc1`, for which the inhibition was 54% (active).

As to `Cc1ccc2nc(NC(=O)C3CCN(S(=O)(=O)c4ccc5c(c4)oc(=O)n5C)CC3)sc2c1`, the inhibition is 6.1% (inactive).

In the case of `CN(C)c1cc(N)c2ccccc2n1` (tested in a mixture with another compound), the inhibition is -9.5% (inactive).

`O=C(COc1ccccc1)NCc1ccc2c(c1)OCO2`: the inhibition is 69.2% (active).

Regarding `Cc1nn(CC(=O)Nc2nc3ccccc3s2)c(C)c1[N+](=O)[O-]`, the inhibition was 52.2% (active).

Regarding `COC(=O)c1ccc(NC(=O)c2ccccc2NS(=O)(=O)c2ccccc2)cc1`, the inhibition is 41.7% (inactive).

For `Cc1ccc(NC(=O)N2CCC(c3nc4c(nnn4Cc4c(F)cccc4Cl)c(=O)[nH]3)CC2)cc1`, the inhibition was 95.1% (active).

For the compound `CCS(=O)(=O)n1nc(-c2ccccc2)nc1SCc1ccccc1`, the inhibition is 90.1% (active).

On to `COc1ccccc1N1CCN(C(=O)c2ccc(S(=O)(=O)N3CCCCC3)cc2)CC1`, for which the inhibition was 28.3% (inactive).

As to `Cc1ccn(C(CC(=O)c2ccc(Br)cc2)C(=O)O)n1` (stereo not given), the inhibition is -25.7% (inactive).

Consider `O=C(O)C1OC(C(=O)O)C2C1C(F)(F)C2(F)F` (stereo not given), for which the inhibition is -0.7% (inactive).

With `COc1ccc(N2CCN(Cc3cc(=O)oc4ccc5ccccc5c34)CC2)cc1`, the inhibition was 12.4% (inactive).

As for `CCC(C)NC(=O)CSC1=Nc2ccccc2C2=NC(CCC(=O)NCc3ccco3)C(=O)N12` (stereo not given), the inhibition is 6.1% (inactive).

In the case of `C=CCc1cccc2cc(C(=O)N3CCN(C(=O)OCC)CC3)c(=O)oc12`, the inhibition is -8% (inactive).

`CCC(C)(C)n1nnnc1C(c1ccccc1OC)N1CCSCC1` (stereo not given): the inhibition was 11.4% (inactive).

As for `CCCCn1c(SCC(=O)NCCc2ccc(OC)c(OC)c2)nc2c1c(=O)n(C)c(=O)n2C`, the inhibition is -14.1% (inactive).

Regarding `CS(=O)(=O)c1ccc2nc(NC(=O)CN3CCCCCC3)sc2c1`, the inhibition is -6% (inactive).

With `CCc1ccccc1NC1c2ccccc2C(=O)N1c1cccnc1` (stereo not given), the inhibition is 81.5% (active).

For `CCOC(=O)c1c(N)c(C#N)nn1-c1ccccc1C(=O)OC`, the inhibition was 25.3% (inactive).

Take `c1ccc(-n2nnnc2N2CCOCC2)cc1`: the inhibition is 33.5% (inactive).

For `CCOc1ccc2nc(SC(CC)C(=O)Nc3cc(C)on3)sc2c1` (stereo not given), the inhibition was 0.6% (inactive).

`O=c1c2ccccc2oc2nc3n(c(=O)c12)CCCS3`: the inhibition is 0.7% (inactive).

For the compound `O=C(NCc1cn2ccsc2n1)Nc1ccc(Cl)cc1`, the inhibition was 29.8% (inactive).

Turning to `O=C(NCc1ccc2c(c1)OCO2)c1ccc2c(c1)C(=O)N(CC1CCCO1)C2=O` (stereo not given), the inhibition was -1.9% (inactive).

For the compound `Oc1c(C(c2ccco2)N2CCC3(CC2)OCCO3)sc2ncnn12` (stereo not given), the inhibition was 68.4% (active).

Consider `COc1ccc(C)cc1N(C)C(=O)c1coc(=O)c2ccccc12`, for which the inhibition was 15.5% (inactive).

In the case of `CC1CCCN(C(=O)Cn2c(=O)oc3ccccc32)C1` (stereo not given), the inhibition was 26.2% (inactive).

As to `C=C(Br)CN1CCN(CC(=C)Br)CC1`, the inhibition is 9.1% (inactive).

As to `O=C(NCC1CCC(C(=O)O)CC1)OCc1ccccc1` (stereo not given), the inhibition is 2.9% (inactive).

As to `C=CC[n+]1c(-c2ccc(C)cc2)csc1NNC(=O)Nc1ccccc1`, the inhibition is 18% (inactive).

In the case of `COCCOC(=O)C1=C(C)N=c2s/c(=C\c3cccs3)c(=O)n2C1c1cccs1` (stereo not given), the inhibition was 45.2% (inactive).

Take `Cc1ccc(-n2ncc3c2ncn2nc(-c4ccco4)nc32)c(C)c1`: the inhibition was 4.8% (inactive).

Turning to `O=C(Nc1ccc(NC(=O)c2cccs2)cn1)c1ccco1`, the inhibition was 17.3% (inactive).

With `OC(COc1cccc(OCC(O)CN2CCCC2)c1)CN1CCCC1` (stereo not given), the inhibition is 0.1% (inactive).

Take `COc1ccc(S(=O)(=O)N(C)CC(=O)Nc2ccc3c(c2)OCCO3)cc1OC`: the inhibition is 21.9% (inactive).

Regarding `Cc1c(NC(=O)CSc2cccc3cccnc23)c(=O)n(-c2ccccc2)n1C`, the inhibition was -13.9% (inactive).

`CN(C)CCCNC(=O)c1ccc2[nH]c3ccccc3c2c1`: the inhibition was 10.5% (inactive).

For the compound `Nc1nonc1-c1noc(-c2ccc(Br)o2)n1`, the inhibition is 47.6% (inactive).

Consider `O=[N+]([O-])c1c(NCCO)cc(Sc2nc3ccccc3s2)c2nonc12`, for which the inhibition was 28.1% (inactive).

Source of the values: PubChem BioAssay AID778 (Sanford-Burnham Center for Chemical Genomics, 2007).
